Data from PubChem BioAssay AID1159580 (chemical genetic matrix, 2015).
The whole screen tested about 5,500 compounds, of which about 2,000 (36%) were called active. Another 18% or so got no clear call; they are omitted. No stated cut-off is given here; in the data, active means normalized growth mostly below about 0.91 (no sharp cut-off); inconclusive means no clear call, values can overlap the other calls; inactive means mostly above about 0.92. Some of the results follow.

Assay: chemical genetic growth profiling, strain panel (AID 1159580);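 further: tested at 20 µM; growth read once vehicle control cultures reached saturation at 30 °C; 1 = growth at the plate median or of vehicle wells; lower values mean less growth of the strain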
Conditions: growth OD

Measured: normalized growth

CCC(=O)Nc1ccc(Cl)c(Cl)c1
inactive: S. cerevisiae deletion strains, locus YJR043C, strain POL32, active compounds read low 0.931 | S. cerevisiae deletion strains, locus YJR075W, strain HOC1, active compounds read low 0.965 | S. cerevisiae deletion strains, locus YKL009W, strain mrt4, active compounds read low 0.976 | S. cerevisiae deletion strains, locus YKL068W, active compounds read low 0.999 | S. cerevisiae deletion strains, locus YKL085W, strain MDH1 (second series), active compounds read low 0.999 | S. cerevisiae deletion strains, locus YKL085W, strain MDH1, active compounds read low 0.999 | S. cerevisiae deletion strains, locus YKL160W, strain elf1, active compounds read low 0.984 | S. cerevisiae deletion strains, locus YKL190W, strain CNB1, active compounds read low 1 | S. cerevisiae deletion strains, locus YKR001C, strain vps1, active compounds read low 0.973 | S. cerevisiae deletion strains, locus YKR026C, strain gcn3, active compounds read low 1 | S. cerevisiae deletion strains, locus YKR091W, strain srl3, active compounds read low 0.982 | S. cerevisiae deletion strains, locus YLL001W, strain dnm1, active compounds read low 0.99 | S. cerevisiae deletion strains, locus YLL026W, active compounds read low 0.989 | S. cerevisiae deletion strains, locus YLL041C, strain sdh2, active compounds read low 0.996 | S. cerevisiae deletion strains, locus YLR027C, strain aat2, active compounds read low 1 | S. cerevisiae deletion strains, locus YLR039C, strain RIC1, active compounds read low 1.02 | S. cerevisiae deletion strains, locus YLR058C, strain SHM2, active compounds read low 1 | S. cerevisiae deletion strains, locus YLR102C, strain apc9, active compounds read low 1 | S. cerevisiae deletion strains, locus YLR221C, strain rsa3, active compounds read low 0.986 | S. cerevisiae deletion strains, locus YLR258W, strain gsy2, active compounds read low 0.996 | S. cerevisiae deletion strains, locus YLR262C, strain YPT6 (second series), active compounds read low 1 | S. cerevisiae deletion strains, locus YLR262C, strain YPT6, active compounds read low 0.978 | S. cerevisiae deletion strains, locus YLR268W, strain sec22, active compounds read low 0.982 | S. cerevisiae deletion strains, locus YLR320W, strain mms22, active compounds read low 0.969 | S. cerevisiae deletion strains, locus YLR330W, strain CHS5, active compounds read low 0.995 | S. cerevisiae deletion strains, locus YLR342W, strain FKS1 (second series), active compounds read low 0.981 | S. cerevisiae deletion strains, locus YLR342W, strain FKS1, active compounds read low 0.973 | S. cerevisiae deletion strains, locus YLR357W, strain rsc2, active compounds read low 0.952 | S. cerevisiae deletion strains, locus YLR370C, strain arc18, active compounds read low 0.985 | S. cerevisiae deletion strains, locus YLR371W, strain rom2, active compounds read low 1.01 | S. cerevisiae deletion strains, locus YLR384C, strain iki3, active compounds read low 1.01 | S. cerevisiae deletion strains, locus YLR418C, strain cdc73, active compounds read low 0.866 | S. cerevisiae deletion strains, locus YML016C, strain PPZ1, active compounds read low 0.997 | S. cerevisiae deletion strains, locus YML032C, strain rad52, active compounds read low 1 | S. cerevisiae deletion strains, locus YML120C, strain ndi1, active compounds read low 1 | S. cerevisiae deletion strains, locus YML124C, strain tub3, active compounds read low 1 | S. cerevisiae deletion strains, locus YMR058W, strain fet3, active compounds read low 0.993 | S. cerevisiae deletion strains, locus YMR078C, strain ctf18, active compounds read low 1 | S. cerevisiae deletion strains, locus YMR125W, strain sto1, active compounds read low 0.98 | S. cerevisiae deletion strains, locus YMR129W, active compounds read low 0.98 | S. cerevisiae deletion strains, locus YMR205C, strain PFK2, active compounds read low 0.958 | S. cerevisiae deletion strains, locus YMR223W, strain ubp8, active compounds read low 1 | S. cerevisiae deletion strains, locus YMR231W, strain pep5, active compounds read low 0.997 | S. cerevisiae deletion strains, locus YMR263W, strain SAP30, active compounds read low 0.986 | S. cerevisiae deletion strains, locus YMR307W, strain GAS1, active compounds read low 0.843 | S. cerevisiae deletion strains, locus YNL067W, strain RPL9B, active compounds read low 0.965 | S. cerevisiae deletion strains, locus YNL071W, strain lat1, active compounds read low 0.987 | S. cerevisiae deletion strains, locus YNL128W, strain TEP1, active compounds read low 0.988 | S. cerevisiae deletion strains, locus YNL153C, strain GIM3, active compounds read low 0.988 | S. cerevisiae deletion strains, locus YNL209W, strain ssb2, active compounds read low 0.988 | S. cerevisiae deletion strains, locus YNL233W, strain BNI4, active compounds read low 0.976 | S. cerevisiae deletion strains, locus YNL248C, strain rpa49, active compounds read low 0.991 | S. cerevisiae deletion strains, locus YNL250W, strain rad50, active compounds read low 1.01 | S. cerevisiae deletion strains, locus YNL271C, strain bni1, active compounds read low 1.01 | S. cerevisiae deletion strains, locus YNL298W, strain CLA4, active compounds read low 0.995 | S. cerevisiae deletion strains, locus YNL307C, strain MCK1, active compounds read low 0.992 | S. cerevisiae deletion strains, locus YNL322C, strain KRE1 (second series), active compounds read low 0.987 | S. cerevisiae deletion strains, locus YNL322C, strain KRE1, active compounds read low 0.995 | S. cerevisiae deletion strains, locus YNR049C, strain mso1, active compounds read low 0.994 | S. cerevisiae deletion strains, locus YNR052C, strain pop2, active compounds read low 1.02 | S. cerevisiae deletion strains, locus YOL006C, strain TOP1, active compounds read low 0.885 | S. cerevisiae deletion strains, locus YOL012C, strain htz1 0.818 | S. cerevisiae deletion strains, locus YOL147C, strain pex11, active compounds read low 0.999 | S. cerevisiae deletion strains, locus YOR001W, strain rrp6, active compounds read low 0.994 | S. cerevisiae deletion strains, locus YOR061W, strain CKA2, active compounds read low 0.997 | S. cerevisiae deletion strains, locus YOR069W, strain VPS5, active compounds read low 1.01 | S. cerevisiae deletion strains, locus YOR070C, strain gyp1, active compounds read low 0.998 | S. cerevisiae deletion strains, locus YOR080W, strain dia2, active compounds read low 0.956 | S. cerevisiae deletion strains, locus YOR083W, strain WHI5, active compounds read low 0.994 | S. cerevisiae deletion strains, locus YOR106W, strain vam3, active compounds read low 0.988 | S. cerevisiae deletion strains, locus YOR136W, strain idh2, active compounds read low 0.998 | S. cerevisiae deletion strains, locus YOR144C, strain elg1, active compounds read low 0.995 | S. cerevisiae deletion strains, locus YOR184W, strain ser1, active compounds read low 0.977 | S. cerevisiae deletion strains, locus YOR265W, strain rbl2, active compounds read low 0.995 | S. cerevisiae deletion strains, locus YOR270C, strain vph1, active compounds read low 0.992 | S. cerevisiae deletion strains, locus YOR290C, strain snf2, active compounds read low 0.988 | S. cerevisiae deletion strains, locus YOR316C, strain cot1, active compounds read low 1.01 | S. cerevisiae deletion strains, locus YPL051W, strain arl3, active compounds read low 0.994 | S. cerevisiae deletion strains, locus YPL055C, strain LGE1, active compounds read low 0.904 | S. cerevisiae deletion strains, locus YPL078C, strain atp4, active compounds read low 0.988 | S. cerevisiae deletion strains, locus YPL106C, strain sse1, active compounds read low 0.952 | S. cerevisiae deletion strains, locus YPL240C, strain hsp82, active compounds read low 0.968 | S. cerevisiae deletion strains, locus YPL241C, strain CIN2, active compounds read low 0.993 | S. cerevisiae deletion strains, locus YPR119W, strain clb2, active compounds read low 1 | S. cerevisiae deletion strains, locus YPR141C, strain kar3, active compounds read low 1.01 | S. cerevisiae deletion strains, locus YPR163C, strain tif3, active compounds read low 0.997 | S. cerevisiae deletion strains, locus YPR167C, strain met16, active compounds read low 1 | S. cerevisiae deletion strains, strain wtn01, active compounds read low 1 | S. cerevisiae strains, strain wild type, active compounds read low 0.994
